ADAM10 inh: inhibits human ADAM10 | O14672 | recombinant ADAM10, EDANS/DABCYL FRET peptide cleavage, 3 h | inhibition, % at 7 µM | actives 0.62% (n = 370,000) | AID 720582;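 active = inhibition above a per-campaign cutoff equal to the mean of compounds falling between control-based bounds plus 3 SD, cut at about 20% in these data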;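 note: 0% = DMSO wells while the 100% control is not disclosed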
PLC-beta3 inh: PLC-beta3 (human) inhibition, primary screen; Q01970; inhibition, % at 12.2 µM; Purified PLC-beta3, fluorogenic substrate, fluorescence; actives 0.18% (n = 370,000); in the data active = inhibition above about 11%;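 note: 0% = median of compound wells on plate and 100% = full blocker control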
ADAM17 inh: inhibitors of human ADAM17. recombinant ADAM17, EDANS/DABCYL FRET peptide cleavage. inhibition, % at 6.95 µM. actives 0.83% (n = 370,000);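 active = inhibition above the mean of compounds lying between control limits plus 3 SD, set per campaign, cut at about 8.5% in these data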;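 note: 0% = DMSO-only wells as the low control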
PLCg1 inh: PLC-gamma1 (human) inhibition, primary screen; P19174; purified PLC-gamma1, fluorogenic substrate, fluorescence; inhibition, % at 12.2 µM; actives 0.84% (n = 370,000); in the data active = inhibition above about 9.5%
KLK7 zymogen act: activators of human kallikrein-7 zymogen | P49862 | purified proKLK7, EDANS-DABCYL substrate fluorescence; 100% is mature enzyme control, 0% vehicle | activation, % at 7 µM | actives 0.9% (n = 370,000);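 active = activation above the mean of all tested compounds plus 3 SD, computed per campaign excluding outliers beyond control limits, cut at about 13% in these data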
Target sequence (P49862 whole entry, looked up): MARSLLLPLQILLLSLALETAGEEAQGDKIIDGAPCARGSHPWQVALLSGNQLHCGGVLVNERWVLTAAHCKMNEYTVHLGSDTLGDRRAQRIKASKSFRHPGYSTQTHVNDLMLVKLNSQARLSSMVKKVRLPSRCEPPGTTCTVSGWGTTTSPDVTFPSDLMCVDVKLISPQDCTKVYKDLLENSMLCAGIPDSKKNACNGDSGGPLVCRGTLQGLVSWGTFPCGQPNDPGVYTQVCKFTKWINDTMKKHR
Active calls of the source: *. Most compounds without a hit are left out; they make up all but 2.9% or so of the library.

For Cc1cc(N2CCNC[C@H]2C)ccc1N1CCN[C@@H](C)C1 the results were ADAM10 inh 2, PLC-beta3 inh 0, ADAM17 inh 1, PLCg1 inh -6 and KLK7 zymogen act -1.
For COc1cc(C(=O)Nc2ccc(Br)cc2C(=O)c2ccccc2)cc(OC)c1OC the results were ADAM10 inh 2, PLC-beta3 inh 2, ADAM17 inh 0, PLCg1 inh 0 and KLK7 zymogen act 26*.
COCCCn1c(N)c(C(=O)NCc2ccco2)c2nc3ccccc3nc21 was read as ADAM10 inh inactive, PLC-beta3 inh -483, ADAM17 inh -392, PLCg1 inh -352 and KLK7 zymogen act 34*.
COc1ccc(N=Nc2c(O)[nH]c(=S)[nH]c2=O)cc1 was read as ADAM10 inh 3, PLC-beta3 inh -2, ADAM17 inh 2, PLCg1 inh 0 and KLK7 zymogen act 0.
Screening COC(=O)C1=C(c2ccc(F)cc2OCc2ccccc2)C[C@@H]2CC[C@H]1N2C(=O)NCc1ccccc1 returned ADAM10 inh 18, PLC-beta3 inh 3, ADAM17 inh 0, PLCg1 inh 0 and KLK7 zymogen act 0.
For COC(=O)C1=C(c2ccccc2)C[C@@H]2CC[C@H]1N2C(=O)NCc1ccc(F)cc1 the results were ADAM10 inh 4, PLC-beta3 inh -8, ADAM17 inh -4, PLCg1 inh -2 and KLK7 zymogen act 0.
For CCCCn1c(NS(=O)(=O)c2ccccc2)c(C(=O)OCC)c2nc3ccccc3nc21 the results were ADAM10 inh inactive, PLC-beta3 inh inactive, ADAM17 inh -412, PLCg1 inh inactive and KLK7 zymogen act 8.
O=c1[nH]c(=O)n(CCC2=CCCCC2)c(O)c1C=NC1CCN(Cc2ccccc2)CC1 was read as ADAM10 inh -6, PLC-beta3 inh -4, ADAM17 inh 8.9*, PLCg1 inh 6 and KLK7 zymogen act 0.
`CC(c1ccccc1)n1cc(C(=O)NC2CCCC2)nn1` (centres undefined) gave ADAM10 inh 9, PLC-beta3 inh 0, ADAM17 inh 1, PLCg1 inh 1 and KLK7 zymogen act 0.
CCCCn1c(NC(=O)c2ccc(Br)o2)c(C(=O)OCC)c2nc3ccccc3nc21 was read as ADAM10 inh inactive, PLC-beta3 inh inactive, ADAM17 inh inactive, PLCg1 inh inactive and KLK7 zymogen act 19*.
For CN1CN(c2ccccc2)C2(CCN(CCCSc3ccccc3NC(=O)/C=C/c3ccccc3)CC2)C1=O the results were ADAM10 inh 8, PLC-beta3 inh 10, ADAM17 inh 14*, PLCg1 inh -47 and KLK7 zymogen act 0.
For COC(=O)C1=C(c2ccc(-c3ccccc3)c(F)c2)C[C@@H]2CC[C@H]1N2C(=O)NCc1cc(C)oc1C(F)(F)F the results were ADAM10 inh 3, PLC-beta3 inh 8, ADAM17 inh -1, PLCg1 inh 10.0* and KLK7 zymogen act -1.
For c1ccc(Cc2cnc(N3CCNCC3)nc2)cc1 the results were ADAM10 inh -15, PLC-beta3 inh -3, ADAM17 inh -7, PLCg1 inh 0 and KLK7 zymogen act -1.
Screening Cn1cc(P(=S)(c2ccccc2)c2ccccc2)c2ccccc21 returned ADAM10 inh 14, PLC-beta3 inh 9, ADAM17 inh 7 and PLCg1 inh 7.
Screening COC(=O)C1=C(c2ccc(F)cc2OCc2ccccc2)C[C@@H]2CC[C@H]1N2C(=O)NCc1ccc2c(c1)OCO2 returned ADAM10 inh 22*, PLC-beta3 inh 1, ADAM17 inh 7, PLCg1 inh 0 and KLK7 zymogen act 1.
For COC(=O)C1=C(c2ccc(F)cc2F)C[C@@H]2CC[C@H]1N2C(=O)NCc1ccc(F)cc1 the results were ADAM10 inh 76*, PLC-beta3 inh 4, ADAM17 inh -3, PLCg1 inh -3 and KLK7 zymogen act 0.
`COC(=O)C[C@]1(C(=O)OC)CN(C#N)N(c2ccc(Cl)cc2)C12c1ccccc1-c1ccccc12` gave ADAM10 inh 31*, PLC-beta3 inh -41, ADAM17 inh 7, PLCg1 inh 4 and KLK7 zymogen act 0.
Screening O=C(NCCN1CCC2(CC1)C(=O)NCN2c1ccccc1)c1ccc(F)c(F)c1 returned ADAM10 inh -8, PLC-beta3 inh 1, ADAM17 inh -6, PLCg1 inh 2 and KLK7 zymogen act 0.
CC1(C)CN(S(=O)(=O)OCC(Cl)(Cl)Cl)C(=O)N1 was read as ADAM10 inh 4, PLC-beta3 inh 7, ADAM17 inh 3, PLCg1 inh 9.8* and KLK7 zymogen act -1.
For O=C(O)c1cc(S(=O)(=O)N2CC3CC(C2)c2cccc(=O)n2C3)ccc1F (centres undefined) the results were ADAM10 inh -5, PLC-beta3 inh 0, ADAM17 inh -3, PLCg1 inh 0 and KLK7 zymogen act 0.
Screening Brc1ccccc1 returned ADAM10 inh 6, PLC-beta3 inh 11*, ADAM17 inh 3, PLCg1 inh 8 and KLK7 zymogen act 0.
COC(=O)C1=C(c2cccc(C#N)c2)C[C@@H]2CC[C@H]1N2C(=O)NCc1cc(C)oc1C(F)(F)F was read as ADAM10 inh 6, PLC-beta3 inh 5, ADAM17 inh -1, PLCg1 inh -1 and KLK7 zymogen act 1.
`CSc1nc(N)c(N=Nc2ccc([As](=O)(O)O)cc2)c(=O)[nH]1` gave ADAM10 inh -8, PLC-beta3 inh -6, ADAM17 inh 9.1*, PLCg1 inh -1 and KLK7 zymogen act 0.
`CC(C)(C)NC(=S)N1Cc2ccccc2-n2nncc2C1` gave ADAM10 inh -4, PLC-beta3 inh 2, ADAM17 inh 7, PLCg1 inh 13* and KLK7 zymogen act -1.
Cc1cc(O)c2c(c1)C(=O)[C@@]13C(=C2O)C(=O)[C@H]2C(O)[C@@H]1[C@H]1C(O)[C@@H]3C(=O)C3=C(O)c4c(O)cc(C)cc4C(=O)[C@@]312 (some centres undefined) was read as ADAM10 inh 8, PLC-beta3 inh -4, ADAM17 inh 2, PLCg1 inh 6 and KLK7 zymogen act 0.
For Clc1cccc(N2Cc3cc(N4CCOCC4)ccc3-n3nncc3C2)c1 the results were ADAM10 inh 7, PLC-beta3 inh -4, ADAM17 inh 0, PLCg1 inh -1 and KLK7 zymogen act 1.
For Clc1cccc(N2Cc3cc(-c4ccccc4)ccc3-n3nncc3C2)c1 the results were ADAM10 inh -9, PLC-beta3 inh -3, ADAM17 inh -1, PLCg1 inh 12* and KLK7 zymogen act 0.
CC(C)(C)Cc1nnc(NC(=O)COc2ccc(Cl)cc2Cl)o1 was read as ADAM10 inh -2, PLC-beta3 inh -2, ADAM17 inh -5 and PLCg1 inh -1.
`Cc1cc2c(C(C)C)c(O)c(O)c(C=O)c2c(O)c1-c1c(C)cc2c(C(C)C)c(O)c(O)c(C=O)c2c1O` gave ADAM10 inh 41*, PLC-beta3 inh -21, ADAM17 inh 12*, PLCg1 inh -2 and KLK7 zymogen act 1.
`COCCCn1c(N)c(C(=O)Nc2ccccc2)c2nc3ccccc3nc21` gave ADAM10 inh -32, PLC-beta3 inh -39, ADAM17 inh -17, PLCg1 inh -28 and KLK7 zymogen act -6.

Source: PubChem BioAssay
